Measurements reported in PubChem BioAssay (NCI).
About 83,000 compounds went through this panel and 20% of them were active in at least one assay; those are over-represented in the sample as a whole.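 Compound tested at a single concentration for 48 hours in 96-well plates; a percent growth value below 10 was scored as active.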 A number with no mark means an inactive call. The source made the active and inactive calls.

Tests used:
Assay in all cases: NCI-60 one-dose screen, 48 h (100 = growth as untreated, 0 = no growth, -100 = all killed)
Conditions in all cases: 10 µM unless noted
NCI-H23 lung = test system: NCI-H23 lung
NCI-H322M lung = test system: NCI-H322M lung
HOP-62 NSCLC = test system: HOP-62 NSCLC
NCI-H460 lung = test system: NCI-H460 lung
HOP-92 NSCLC = test system: HOP-92 NSCLC
NCI-H522 lung = test system: NCI-H522 lung
A549/ATCC NSCLC = test system: A549/ATCC NSCLC
786-0 renal = test system: 786-0 renal
COLO 205 colon = test system: COLO 205 colon
DU-145 prostate = test system: DU-145 prostate
K-562 leukemia = test system: K-562 leukemia
MALME-3M melanoma = test system: MALME-3M melanoma
MDA-MB-231 breast = test system: MDA-MB-231 breast
RXF 393 renal = test system: RXF 393 renal
SF-268 CNS = test system: SF-268 CNS
SF-295 CNS = test system: SF-295 CNS
SF-539 CNS = test system: SF-539 CNS
UACC-257 melanoma = test system: UACC-257 melanoma
M14 melanoma = test system: M14 melanoma
HCT-15 colon = test system: HCT-15 colon

SMILES | growth (NCI-H23 lung) | growth (NCI-H322M lung) | growth (HOP-62 NSCLC) | growth (NCI-H460 lung) | growth (HOP-92 NSCLC) | growth (NCI-H522 lung) | growth (A549/ATCC NSCLC) | growth (786-0 renal) [%] | growth (COLO 205 colon) | growth (DU-145 prostate) | growth (K-562 leukemia) | growth (MALME-3M melanoma) | growth (MDA-MB-231 breast) [%] | growth (RXF 393 renal) | growth (SF-268 CNS) [%] | growth (SF-295 CNS) | growth (SF-539 CNS) | growth (UACC-257 melanoma) [%] | growth (M14 melanoma) | growth (HCT-15 colon)
N#C/C(=C1\SC(=O)CN1c1ccccc1)c1nc2ccccc2s1 | 75.8% | 102% | 94.4% | 97.1% | 102% | 80.5% | 97% | 102 | 103% | 99.7% | 82.8% | 99.3% | 85.5 | 105% | 103 | 84.2% | 97.6% | 97 | 91.2% | 95.8%
O=C1c2cc(I)ccc2Oc2cc([N+](=O)[O-])ccc2N1c1ccc(Cl)cc1F | 87.7% | 93.4% | 89.9% | 90.4% | 88.3% | 65.7% | 78.2% | 98 | 106% | 97.9% | 49.4% | 84.9% | 78.4 | 99% | 79.1 | 92% | 92.8% | 94.1 | 97.7% | 57.4%
COc1ccc(-c2nc(-c3ccccn3)c(-c3ccccn3)n2CC(C)C)cc1OC1CCCC1 | 31.2% | 9.32% (active) | 28.3% | 5.25% (active) | 35.2% | 20.8% | 8.04% (active) | 24.5 | 12.1% | 28.7% | 10.4% | 16.5% | 30.8 | 19.3% | 19 | 8.48% (active) | 39% | 28.8 | 20.9% | 33.9%
COc1ccc(-c2cc(=O)c3c(OC)c4ccoc4c(/C=C/C=O)c3o2)cc1 | 40.5% | 51.2% | 15.5% | 64.8% | 72.4% | 88.3% | 90.7% | 82.8 | 99% | 24.8% | 12.2% | 24.8% | 53.6 | 48.5% | 36.2 | 31.7% | 14.8% | 108 | 28.4% | -54.1% (active)
CCN1C(=O)N(CC)C2Nn3c(s/c(=C\c4ccccc4F)c3=O)=NC21 (stereo not given) | 41.8% | 59.4% | 59.3% | 21.6% | 67.5% | 27.5% | 31.6% | 49.3 | 7.99% (active) | 37.4% | 15.9% | 78.4% | 35.1 | 36.7% | 54.9 | 14.9% | 11.6% | 65.2 | 23.3% | 26.5%
Cc1ccc(CN2CCC(C(=O)Nc3ccc(-c4cc5ccccc5[nH]4)cc3)CC2)o1 | 69.6% | 95.1% | 97.9% | 27.9% | 36.8% | 72% | 33.7% | 38.4 | 83.4% | 60.2% | 3.08% (active) | 77.9% | 60.7 | 54.6% | 66.6 | 17.2% | 84.3% | 85.4 | 41.9% | 44.2%
CCN1C(=O)N(CC)C2C1NN=c1s/c(=C3\C(=O)N(CC(C)(C)C)c4ccccc43)c(=O)n12 (stereo not given) | 45% | 60.5% | 47% | 4.52% (active) | 78.6% | -4.26% (active) | 30.1% | 39.9 | -38.1% (active) | 6.12% (active) | 4.89% (active) | 71.3% | 26 | 12.3% | 40 | 15.9% | -17.9% (active) | 71.4 | 18.3% | 14.2%
O=Cc1c(OCc2cnnn2CC(=O)Nc2ccc(Br)cc2)ccc2ccccc12 | 86.4% | 96.1% | 97.7% | 97.3% | 85.7% | 77.2% | 91.6% | 102 | 106% | 96.9% | 91.4% | 88.4% | 84.4 | 100% | 92.7 | 88.9% | 96.3% | 87 | 98.6% | 80.4%
O=C(c1nc2ccccc2[nH]1)C1[C@@H](c2cccc(O)c2)C2CC3CCCCC3N2[C@@]12C(=O)Nc1cc(Cl)ccc12 (stereo not given in full) | 48.6% | 61.6% | 60.3% | 13.1% | 55% | 51.9% | 27.2% | 35.2 | 63.5% | 43.7% | 21.5% | 32.1% | 34.7 | 1.99% (active) | 49.5 | 37.2% | 48.7% | 48.9 | 29.2% | 40.7%
O=C(c1nc2ccccc2[nH]1)C1C(c2ccc(F)cc2)C2CC3CCCCC3N2[C@@]12C(=O)Nc1ccc(Cl)cc12 (stereo not given in full) | 57.2% | 60.6% | 71.8% | 21.4% | 44.2% | 57.3% | 29.3% | 48.3 | 40.3% | 60.5% | 29.4% | 42.6% | 43.3 | 9.81% (active) | 57 | 29% | 55.5% | 58.9 | 40.7% | 28%
CN1CCN(Cc2ccc(NC(=O)c3[nH]ncc3Nc3cc(OC4CCCC4)ncn3)cc2)CC1 | 45.8% | 45.9% | 55.4% | 22.2% | 14.9% | 26.2% | 8.79% (active) | 20.9 | 7.6% (active) | 37.9% | 1.53% (active) | 65.4% | 23.8 | -0.487% (active) | 40.7 | 45.9% | 30.3% | 48.1 | 19.9% | 12.9%
Cc1ccc(NC2=CC(=O)C(=O)c3ccccc32)c(C)c1 | -25.5% (active) | 57.7% | 27.3% | -56.7% (active) | 123% | 47.6% | 5.75% (active) | 99.4 | 85% | -60.8% (active) | 61.3% | 62.5% | 49.5 | 85.5% | 63.2 | 34.6% | 48.8% | 23.1 | -15.5% (active) | 13.3%
COCCN(C(=O)Cc1cccs1)C(C(=O)NCc1ccc(OC)cc1)c1ccc(C(C)C)cc1 (stereo not given) | 86.4% | 92.2% | 97.8% | 78.2% | -3.71% (active) | 80.7% | 87.2% | 95 | 104% | 63.5% | 77% | 72.2% | 71.4 | 88.5% | 57.8 | 84.3% | 93.3% | 122 | 106% | 95.7%
O=C(Nc1ccc(Cl)cc1F)c1cc(I)ccc1O | 12.1% | 17.8% | 21.9% | 15.7% | -24.6% (active) | -9.32% (active) | 17.6% | 77.2 | 106% | 31.9% | 14.9% | -1.76% (active) | 52.8 | 14.8% | 17.1 | 48.4% | 16.4% | 21.9 | 27.9% | 25.4%
c1ccc(CNc2nc(Nc3ccccc3)nc3ccccc23)cc1 | 64.6% | 46.5% | -9% (active) | 48.2% | -2.52% (active) | 40.7% | 29.6% | 38.5 | 75.1% | 40.5% | 33.6% | -7.75% (active) | 66.8 | 2.83% (active) | 50.7 | -61.1% (active) | 40.2% | 14.4 | 55% | 72.6%
CC1=C(C(=O)OCC2CCN(C(=O)OC(C)(C)C)CC2)[C@H](c2cccc(Br)c2)C2=C(CC(C)(C)CC2=O)N1 | 48.4% | 57.2% | 55.7% | 8.59% (active) | 61.7% | 19.8% | 17.3% | 44.1 | 27.4% | 38.3% | 15.8% | 26.1% | 46 | 66.3% | 33.1 | 39.9% | 41.2% | 29.1 | 29.8% | 21%
